“And” between values parts separate entries of the source, which are not always exact repeats. Equal values may be shown once. Inconclusive results are not listed. The source holds several records for some structures; these can differ, active in one and inactive in another. The source made the active and inactive calls. Rule for the calls: active = hit-call score of the fitted dose curve at least 0.9, where 1 is the maximum; inconclusive = response in the unintended direction; inactive = score below 0.9.
How the values were obtained:
[1] = biological target: Estrogen receptor beta (Homo sapiens) (UniProt Q92731); test: ATG_hERb_XSP1: Attagene TRANS-FACTORIAL Multi-Species (XSP1) HepG2 Assay for human Estrogen Receptor (ESR2) (AID 2283788)
Chain of Estrogen receptor beta (Homo sapiens) (Q92731 whole entry, looked up, the tested form may be a part): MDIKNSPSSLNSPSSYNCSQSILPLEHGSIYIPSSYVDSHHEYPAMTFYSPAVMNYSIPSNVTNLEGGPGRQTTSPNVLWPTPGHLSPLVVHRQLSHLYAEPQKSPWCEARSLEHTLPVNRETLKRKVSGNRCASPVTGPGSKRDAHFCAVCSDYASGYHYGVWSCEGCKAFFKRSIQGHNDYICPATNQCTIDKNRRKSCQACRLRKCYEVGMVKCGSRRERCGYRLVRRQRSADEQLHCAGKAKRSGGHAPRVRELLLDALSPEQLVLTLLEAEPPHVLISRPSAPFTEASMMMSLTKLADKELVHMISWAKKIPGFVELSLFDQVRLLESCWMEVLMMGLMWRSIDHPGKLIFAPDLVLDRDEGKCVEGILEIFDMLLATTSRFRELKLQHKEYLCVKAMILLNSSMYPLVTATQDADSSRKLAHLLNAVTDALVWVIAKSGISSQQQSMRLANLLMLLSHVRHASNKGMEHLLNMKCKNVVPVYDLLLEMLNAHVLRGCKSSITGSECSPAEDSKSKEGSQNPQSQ
How it was run: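 Multiplexed trans-activation in transfected HepG2: ERβ-Gal4 reporter transcripts after 24 h treatment, detected by RT-PCR plus capillary electrophoresis.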

[2] = biological target: GAL4 Transcription Factor (Internal Marker), GAL4 (gene 855828) (UniProt P04386); test: ATG_GAL4_XSP1: Attagene TRANS-FACTORIAL Multi-Species (XSP1) HepG2 Assay for GAL4 Transcription Factor (Internal Marker) (AID 2283789)
How it was run: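 This background-control endpoint measures GAL4-driven reporter mRNA via RT-PCR and capillary electrophoresis of labelled fragments. Transiently transfected HepG2 cells were treated 24 h, with 3 nM 6-alpha-fluorotestosterone included, and gain-of-signal was fitted against DMSO.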

[3] = ATG_M_06_XSP1: Attagene TRANS-FACTORIAL Multi-Species (XSP1) HepG2 Assay for M06 Transcription Factor (Internal Marker) (AID 2283790)
How it was run: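 This background-control readout tracks M06 reporter mRNA, measured by RT-PCR and capillary electrophoresis. HepG2 cells transiently carrying the GAL4-UAS reporter panel were dosed for 24 h with 3 nM 6-alpha-fluorotestosterone added for partial AR stimulation; increases were scored relative to DMSO.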

[4] = ATG_M_61_XSP1: Attagene TRANS-FACTORIAL Multi-Species (XSP1) HepG2 Assay for M61 Transcription Factor (Internal Marker) (AID 2283797)
How it was run: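 Background-control readout: reporter transcripts measured by RT-PCR and capillary electrophoresis 24 h after dosing transiently transfected HepG2 multi-reporter cells, with 3 nM 6-alpha-fluorotestosterone present. Fitted in the positive direction relative to DMSO.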

[5] = ATG_M_19_XSP1: Attagene TRANS-FACTORIAL Multi-Species (XSP1) HepG2 Assay for M19 Transcription Factor (Internal Marker) (AID 2283798)
How it was run: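 Readout is reporter mRNA induction quantified via RT-PCR, 6-FAM labeling, HpaI digestion and capillary electrophoresis, fitted in the positive direction versus DMSO baseline. Transfected HepG2 cells exposed 24 h, medium including 3 nM 6-alpha-fluorotestosterone.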

[6] = ATG_M_32_XSP1: Attagene TRANS-FACTORIAL Multi-Species (XSP1) HepG2 Assay for M32 Transcription Factor (Internal Marker) (AID 2283799)
How it was run: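 Reporter transcripts from the M32 internal-control unit measured by RT-PCR, FAM labelling, HpaI digestion and capillary electrophoresis after 24 h compound exposure of transfected HepG2, 3 nM 6-alpha-fluorotestosterone included; DMSO baseline, positive-direction fit.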

[7] = test system: zebrafish Peroxisome Proliferator-activated Receptor gamma (PPARg), gene 557037; test: ATG_zfPPARg_XSP1: Attagene TRANS-FACTORIAL Multi-Species (XSP1) HepG2 Assay for zebrafish Peroxisome Proliferator-activated Receptor gamma (PPARg) (AID 2283801)
How it was run: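 Trans-activation readout of chimeric zebrafish PPARg–GAL4 in transiently transfected human HepG2 cells, 24 h chemical exposure (medium includes 3 nM 6-alpha-fluorotestosterone). Reporter transcripts measured by RT-PCR and capillary electrophoresis, fitted as gain over DMSO.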

[8] = biological target: mouse Peroxisome Proliferator-activated Receptor gamma (PPARg), Pparg (gene 19016) (UniProt P37238); test: ATG_mPPARg_XSP1: Attagene TRANS-FACTORIAL Multi-Species (XSP1) HepG2 Assay for mouse Peroxisome Proliferator-activated Receptor gamma (PPARg) (AID 2283802)
Chain of mouse Peroxisome Proliferator-activated Receptor gamma (PPARg), Pparg (gene 19016) (P37238 whole entry, looked up, the tested form may be a part): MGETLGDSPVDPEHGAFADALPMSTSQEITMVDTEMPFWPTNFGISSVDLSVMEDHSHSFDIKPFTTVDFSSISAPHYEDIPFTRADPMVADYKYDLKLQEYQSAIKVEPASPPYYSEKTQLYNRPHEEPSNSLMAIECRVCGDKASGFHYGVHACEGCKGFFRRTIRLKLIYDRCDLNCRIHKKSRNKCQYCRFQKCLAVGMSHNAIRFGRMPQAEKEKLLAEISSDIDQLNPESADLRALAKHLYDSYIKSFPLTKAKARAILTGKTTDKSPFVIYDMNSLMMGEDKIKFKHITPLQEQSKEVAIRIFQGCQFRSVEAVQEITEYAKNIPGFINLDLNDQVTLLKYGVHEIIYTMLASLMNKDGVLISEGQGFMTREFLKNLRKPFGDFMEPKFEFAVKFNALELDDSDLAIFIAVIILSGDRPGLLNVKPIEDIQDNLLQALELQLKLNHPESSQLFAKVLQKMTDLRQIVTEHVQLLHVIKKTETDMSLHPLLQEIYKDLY
How it was run: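 Readout is reporter mRNA induction, measured by RT-PCR with 6-FAM labelling, HpaI digestion and capillary electrophoresis, 24 h post-dose relative to DMSO. Transient multi-reporter transfection of human HepG2 with mouse PPARg–GAL4 fusion; 3 nM 6-alpha-fluorotestosterone included.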

[9] = biological target: Nuclear receptor subfamily 1 group I member 2 (Mus musculus) (UniProt O54915); test: ATG_mPXR_XSP1: Attagene TRANS-FACTORIAL Multi-Species (XSP1) HepG2 Assay for mouse Pregnane X Receptor (PXR) (AID 2283803)
Chain of Nuclear receptor subfamily 1 group I member 2 (Mus musculus) (O54915 whole entry, looked up, the tested form may be a part): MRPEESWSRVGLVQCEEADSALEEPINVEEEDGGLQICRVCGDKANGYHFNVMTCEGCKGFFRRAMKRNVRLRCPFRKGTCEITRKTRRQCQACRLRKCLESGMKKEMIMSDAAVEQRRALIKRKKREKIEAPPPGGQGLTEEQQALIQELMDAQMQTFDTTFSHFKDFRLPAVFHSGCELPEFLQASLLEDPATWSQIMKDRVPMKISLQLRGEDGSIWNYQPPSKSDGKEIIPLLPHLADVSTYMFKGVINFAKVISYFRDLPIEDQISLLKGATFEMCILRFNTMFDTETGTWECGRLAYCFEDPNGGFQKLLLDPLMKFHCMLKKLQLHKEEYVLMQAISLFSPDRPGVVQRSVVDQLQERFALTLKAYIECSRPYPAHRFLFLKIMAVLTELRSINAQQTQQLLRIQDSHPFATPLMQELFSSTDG
How it was run: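 Transiently transfected HepG2 cells expressing a receptor-Gal4 chimera drive a GAL4-UAS reporter; 3 nM 6-alpha-fluorotestosterone included. Reporter mRNA read 24 h post-dose by RT-PCR and capillary electrophoresis; gain of signal relative to DMSO.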

[10] = test system: turtle Thyroid Hormone Receptor, alpha (TRa), gene 101949057; test: ATG_trTRa_XSP1: Attagene TRANS-FACTORIAL Multi-Species (XSP1) HepG2 Assay for turtle Thyroid Hormone Receptor, alpha (TRa) (AID 2283806)
How it was run: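 After 24 h chemical exposure, reporter transcripts were measured by RT-PCR with fluorescent primer extension, HpaI digestion and capillary electrophoresis. Cells were transiently transfected HepG2 expressing exogenous NR-Gal4 chimeras; medium contained 3 nM 6-alpha-fluorotestosterone; fitted upward relative to DMSO.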

[11] = biological target: zebrafish Thyroid Hormone Receptor alpha (TRa), thraa (gene 30670) (UniProt Q98867); test: ATG_zfTRa_XSP1: Attagene TRANS-FACTORIAL Multi-Species (XSP1) HepG2 Assay for zebrafish Thyroid Hormone Receptor alpha (TRa) (AID 2283807)
Chain of zebrafish Thyroid Hormone Receptor alpha (TRa), thraa (gene 30670) (Q98867 whole entry, looked up, the tested form may be a part): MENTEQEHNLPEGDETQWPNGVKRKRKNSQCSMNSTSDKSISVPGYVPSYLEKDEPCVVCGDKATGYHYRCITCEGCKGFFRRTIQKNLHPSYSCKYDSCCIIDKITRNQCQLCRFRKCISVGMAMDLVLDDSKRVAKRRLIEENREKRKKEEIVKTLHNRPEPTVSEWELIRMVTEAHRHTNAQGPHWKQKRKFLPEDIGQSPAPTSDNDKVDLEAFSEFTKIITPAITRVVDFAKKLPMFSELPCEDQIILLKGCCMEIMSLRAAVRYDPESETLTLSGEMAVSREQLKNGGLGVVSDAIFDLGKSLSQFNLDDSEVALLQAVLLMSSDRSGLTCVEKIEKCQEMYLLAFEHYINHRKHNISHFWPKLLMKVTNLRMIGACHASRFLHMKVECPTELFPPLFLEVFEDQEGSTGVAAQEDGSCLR
How it was run: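 Reporter transcripts driven by a chimeric zebrafish TRa–Gal4 protein were measured by RT-PCR with fluorescent labelling and capillary electrophoresis. These came from transiently transfected HepG2 cells after 24 h chemical exposure, with 3 nM 6-alpha-fluorotestosterone added; baseline was DMSO.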

[12] = biological target: zebrafish Thyroid Hormone Receptor beta (TRb), thrb (gene 30607) (UniProt Q9PVE4); test: ATG_zfTRb_XSP1: Attagene TRANS-FACTORIAL Multi-Species (XSP1) HepG2 Assay for zebrafish Thyroid Hormone Receptor beta (TRb) (AID 2283809)
Chain of zebrafish Thyroid Hormone Receptor beta (TRb), thrb (gene 30607) (Q9PVE4 whole entry, looked up, the tested form may be a part): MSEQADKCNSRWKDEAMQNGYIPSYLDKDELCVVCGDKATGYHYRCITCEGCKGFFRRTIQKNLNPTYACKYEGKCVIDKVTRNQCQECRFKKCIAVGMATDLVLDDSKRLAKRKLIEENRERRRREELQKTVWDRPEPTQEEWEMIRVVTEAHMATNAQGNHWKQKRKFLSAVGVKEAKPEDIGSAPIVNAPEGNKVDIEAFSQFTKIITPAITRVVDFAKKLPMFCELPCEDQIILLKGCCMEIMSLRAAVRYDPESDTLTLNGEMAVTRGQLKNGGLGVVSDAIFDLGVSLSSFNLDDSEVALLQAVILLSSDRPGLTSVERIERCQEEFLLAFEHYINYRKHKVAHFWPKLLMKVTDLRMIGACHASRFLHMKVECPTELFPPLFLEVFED
How it was run: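 HepG2 cells transiently transfected with multiplexed GAL4-UAS reporter units expressing chimeric zebrafish TRb–Gal4. Dosed 24 h with 3 nM 6-alpha-fluorotestosterone present; reporter mRNA measured by RT-PCR, HpaI digestion and capillary electrophoresis; gain of signal versus DMSO.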

[13] = ATG_M_06_XSP2: Attagene TRANS-FACTORIAL Multi-Species (XSP2) HepG2 Assay for M06 Transcription Factor (Internal Marker) (AID 2283811);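 note: hits are increases in signal above the DMSO baseline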
How it was run: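 Cells of the human liver line HepG2 carried transfected reporter transcription units and were treated for 24 h. Induced reporter transcripts were detected by fluorescence after RT-PCR and capillary electrophoresis, with activity fitted in the gain direction against DMSO.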

[14] = test system: turtle Estrogen Receptor (ERa), gene 101933533; test: ATG_trERa_XSP2: Attagene TRANS-FACTORIAL Multi-Species (XSP2) HepG2 Assay for turtle Estrogen Receptor (ERa) (AID 2283812);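 note: actives raise reporter signal above DMSO so AC50 reflects agonist activity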
How it was run: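 Readout is reporter mRNA quantified by RT-PCR with capillary electrophoresis after 24 h compound exposure, increase relative to DMSO. Uses transiently transfected human HepG2 liver cells carrying a chimeric turtle ERa-Gal4 receptor driving GAL4-UAS reporters.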

[15] = biological target: Peroxisome proliferator-activated receptor gamma (Homo sapiens) (UniProt P37231); test: ATG_hPPARg_XSP1: Attagene TRANS-FACTORIAL Multi-Species (XSP1) HepG2 Assay for human Peroxisome Proliferator-activated Receptor gamma (PPARg) (AID 2283800)
Chain of Peroxisome proliferator-activated receptor gamma (Homo sapiens) (P37231 whole entry, looked up, the tested form may be a part): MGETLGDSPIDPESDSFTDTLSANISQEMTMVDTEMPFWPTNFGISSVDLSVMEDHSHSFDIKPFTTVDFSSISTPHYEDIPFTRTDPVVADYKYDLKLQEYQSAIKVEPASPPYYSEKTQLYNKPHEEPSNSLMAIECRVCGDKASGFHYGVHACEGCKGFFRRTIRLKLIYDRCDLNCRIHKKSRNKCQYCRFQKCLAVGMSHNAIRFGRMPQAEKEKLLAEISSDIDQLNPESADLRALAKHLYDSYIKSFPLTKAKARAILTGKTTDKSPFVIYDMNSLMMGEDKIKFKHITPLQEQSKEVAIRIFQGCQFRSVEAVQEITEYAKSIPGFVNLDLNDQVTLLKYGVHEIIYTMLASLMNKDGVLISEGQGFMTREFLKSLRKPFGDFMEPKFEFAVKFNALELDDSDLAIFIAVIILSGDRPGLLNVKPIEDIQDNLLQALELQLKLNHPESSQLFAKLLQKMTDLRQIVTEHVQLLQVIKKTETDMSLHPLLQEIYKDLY
How it was run: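 Reporter mRNA induction, measured by RT-PCR with capillary electrophoresis 24 h after dosing, scored as gain over DMSO. Transfected HepG2 cells express exogenous NR-Gal4 chimeras driving GAL4-UAS reporters; medium includes 3 nM 6-alpha-fluorotestosterone.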

[16] = biological target: frog Thyroid hormone Receptor alpha (TRa), thra-a (gene 397942) (UniProt P15204); test: ATG_frTRa_XSP1: Attagene TRANS-FACTORIAL Multi-Species (XSP1) HepG2 Assay for frog Thyroid hormone Receptor alpha (TRa) (AID 2283804)
Chain of frog Thyroid hormone Receptor alpha (TRa), thra-a (gene 397942) (P15204 whole entry, looked up, the tested form may be a part): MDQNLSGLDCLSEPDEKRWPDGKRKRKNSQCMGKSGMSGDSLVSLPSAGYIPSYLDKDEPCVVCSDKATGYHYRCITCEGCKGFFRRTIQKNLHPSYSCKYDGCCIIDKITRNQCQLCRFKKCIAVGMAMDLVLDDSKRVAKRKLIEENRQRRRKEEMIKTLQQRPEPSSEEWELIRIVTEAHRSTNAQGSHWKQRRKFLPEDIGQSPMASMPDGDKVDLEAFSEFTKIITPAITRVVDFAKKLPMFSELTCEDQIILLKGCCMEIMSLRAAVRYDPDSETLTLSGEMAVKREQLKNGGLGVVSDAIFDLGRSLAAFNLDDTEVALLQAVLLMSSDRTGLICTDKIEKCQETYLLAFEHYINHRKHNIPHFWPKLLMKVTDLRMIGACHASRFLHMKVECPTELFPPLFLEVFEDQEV
How it was run: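 Reporter transcript induction, measured by RT-PCR with 6-FAM labelling and capillary electrophoresis, 24 hr after dosing transiently transfected HepG2 cells expressing a frog TRa-GAL4 fusion; medium contained 3 nM 6-alpha-fluorotestosterone; increase over DMSO scored.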

[17] = biological target: human Thyroid hormone Receptor beta (TRb), THRB (gene 7068) (UniProt P10828); test: ATG_hTRb_XSP1: Attagene TRANS-FACTORIAL Multi-Species (XSP1) HepG2 Assay for human Thyroid hormone Receptor beta (TRb) (AID 2283808)
Chain of human Thyroid hormone Receptor beta (TRb), THRB (gene 7068) (P10828 whole entry, looked up, the tested form may be a part): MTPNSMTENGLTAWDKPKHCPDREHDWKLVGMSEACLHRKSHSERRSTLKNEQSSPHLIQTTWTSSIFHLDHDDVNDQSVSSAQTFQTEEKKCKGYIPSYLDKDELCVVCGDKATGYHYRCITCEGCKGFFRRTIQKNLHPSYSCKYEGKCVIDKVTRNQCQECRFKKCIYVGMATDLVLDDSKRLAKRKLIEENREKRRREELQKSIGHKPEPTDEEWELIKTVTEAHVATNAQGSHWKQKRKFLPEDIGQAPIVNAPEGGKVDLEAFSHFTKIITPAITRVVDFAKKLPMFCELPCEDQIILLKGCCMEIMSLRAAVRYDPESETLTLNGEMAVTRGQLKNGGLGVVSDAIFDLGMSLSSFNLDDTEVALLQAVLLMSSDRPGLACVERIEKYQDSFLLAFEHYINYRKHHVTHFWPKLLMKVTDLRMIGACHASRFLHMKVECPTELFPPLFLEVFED
How it was run: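 Readout is reporter mRNA induction measured by RT-PCR, fluorescent labelling and capillary electrophoresis, fitted upward relative to DMSO. Transiently transfected human HepG2 cells expressing NR-Gal4 chimeras were dosed for 24 h, medium containing 3 nM 6-alpha-fluorotestosterone.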

[18] = ATG_XTT_Cytotoxicity_XSP1: Cytotoxicity Assessment in the Attagene TRANS-FACTORIAL Multi-Species (XSP1) HepG2 Assay (AID 2283810)
How it was run: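 XTT viability readout taken at 24 hours post-dosing in HepG2 liver cells co-treated with 3 nM 6-alpha-fluorotestosterone. Signal loss relative to DMSO controls reflects cytotoxicity.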

AR (gene 367) = AR (gene 367) (UniProt P10275); test: ACEA_AR_antagonist_80hr: ACEA Biosciences xCELLigence Real-Time Cell Analysis on Androgen Receptor Antagonism for Proliferation (AID 2283787);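 note: 22Rv1 human prostate cancer cells with growth followed by electrical impedance; hits lower the impedance growth signal relative to DMSO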
Chain of AR (gene 367) (P10275 whole entry, looked up): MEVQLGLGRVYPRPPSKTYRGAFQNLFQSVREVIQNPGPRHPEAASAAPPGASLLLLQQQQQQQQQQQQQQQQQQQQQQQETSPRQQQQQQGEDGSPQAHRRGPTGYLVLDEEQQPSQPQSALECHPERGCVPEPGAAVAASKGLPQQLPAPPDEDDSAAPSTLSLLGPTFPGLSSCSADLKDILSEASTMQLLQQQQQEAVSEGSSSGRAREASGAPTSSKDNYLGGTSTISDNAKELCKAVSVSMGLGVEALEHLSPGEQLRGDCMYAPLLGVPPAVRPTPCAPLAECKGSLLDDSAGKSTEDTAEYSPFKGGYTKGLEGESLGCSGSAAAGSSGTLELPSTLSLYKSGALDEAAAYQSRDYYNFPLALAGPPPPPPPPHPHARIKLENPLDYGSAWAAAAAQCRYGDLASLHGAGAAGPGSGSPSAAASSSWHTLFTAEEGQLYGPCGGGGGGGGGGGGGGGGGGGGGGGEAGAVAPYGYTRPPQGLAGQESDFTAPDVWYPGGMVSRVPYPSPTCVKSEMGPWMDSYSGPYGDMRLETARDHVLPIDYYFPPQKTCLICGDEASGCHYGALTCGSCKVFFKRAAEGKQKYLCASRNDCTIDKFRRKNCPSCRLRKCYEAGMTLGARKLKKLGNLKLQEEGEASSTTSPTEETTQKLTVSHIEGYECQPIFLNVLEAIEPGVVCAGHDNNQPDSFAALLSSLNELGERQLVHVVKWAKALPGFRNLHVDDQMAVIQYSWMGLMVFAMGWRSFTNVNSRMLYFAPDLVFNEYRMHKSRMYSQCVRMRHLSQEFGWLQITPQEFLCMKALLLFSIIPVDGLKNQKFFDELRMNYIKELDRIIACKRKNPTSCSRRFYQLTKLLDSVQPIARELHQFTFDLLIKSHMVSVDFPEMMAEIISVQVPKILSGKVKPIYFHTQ
How it was run: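 Using 22Rv1 cells held in assay medium, we dosed compounds (100 uM maximum final, 1:4 serial, eight points, 0.5% DMSO at top) and recorded cell-electrode impedance; the 80 hr timepoint was analyzed against DMSO.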

[19] = biological target: human Thyroid hormone Receptor alpha (TRa), THRA (gene 7067) (UniProt P10827); test: ATG_hTRa_XSP1: Attagene TRANS-FACTORIAL Multi-Species (XSP1) HepG2 Assay for human Thyroid hormone Receptor alpha (TRa) (AID 2283805)
How it was run: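 Reporter transcripts from the human TRa-Gal4 TRANS unit quantified by RT-PCR, fluorescent labeling and capillary electrophoresis after 24 hours of chemical exposure in transfected HepG2 cells; medium contains 3 nM 6-alpha-fluorotestosterone. Positive direction fit against DMSO.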

Measured: AC50

CCCCC(CC)COC(=O)c1ccccc1C(=O)O (configuration not stated)
active: [7] 64.2 µM | [8] 13.2 µM | [9] 3.95 µM | [14] 27.1 µM
not listed: [15] | [16] | [17] | [18] | AR (gene 367) | [19]
inactive: all other assays above

C=CCOC(Cn1ccnc1)c1ccc(Cl)cc1Cl (configuration not stated)
active: [1] 7.53 µM | [15] 100 µM | [8] 9.81 µM | [9] 0.948 µM
not listed: [2] | [5] | [10] | [12] | AR (gene 367) | [19]
inactive: all other assays above

O=C(c1ccc(O)cc1O)c1ccc(O)cc1O
active: AR (gene 367) 26.3 µM | [1] 0.227 µM | [14] 2.86 µM
not listed: [2] | [5] | [6] | [7] | [9] | [10]
inactive: all other assays above

CCN(Cc1c(F)cccc1Cl)c1c([N+](=O)[O-])cc(C(F)(F)F)cc1[N+](=O)[O-]
active: [14] 2.15 µM
inactive: [14]

Oc1ccc(C(c2ccc(O)cc2)C(Cl)(Cl)Cl)cc1
not listed: [5] | [6] | [18] | AR (gene 367) | [19]
inactive: all other assays above

CN(C)C(=O)Nc1ccc(Cl)c(Cl)c1
inactive: [13]
active: AR (gene 367) 40.8 µM | [14] 25.1 µM and 18 µM

CSC(=O)c1cccc2nnsc12
inactive: AR (gene 367) | [13] | [14]

CC(C)CCCCCCc1ccc(O)cc1
active: [1] 0.246 µM | [8] 15.9 µM | [14] 0.989 µM
inactive: [3] | [4] | [15] | [7] | [9] | [10] | [12] | [13]

c1ccc2[nH]c(-c3cscn3)nc2c1
active: AR (gene 367) 50 µM

From PubChem BioAssay (EPA / NIEHS)
